Among the data in PubChem BioAssay (NCI) are growth values, retold here.

About 83,000 compounds went through this panel and 20% of them were active in at least one assay; those are over-represented in the sample as a whole.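 Values shown are percent growth following 48 h exposure of cells in 96-well plates to a single concentration of compound; below 10 was considered active.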 Active and inactive are the calls of the source.

The assay relates to SR leukemia. In words: NCI-60 one-dose screen, 48 h (100 = growth as untreated, 0 = no growth, -100 = all killed). The following applies: 10 µM unless noted. How it is done:
Growth inhibition of the SR human tumor cell line is measured as a screen for anti-cancer activity. Cells are grown in 96 well plates and exposed to the test compound for 48 hours. Compounds are tested at a single concentration, which is 10^-5 M for most compounds. The reported endpoint is percent growth (GI% or GIPRCNT), where numbers from 0 - 100% represent growth inhibition, and numbers from -100% - 0 represent cell death. For example, a value of 40 represents 60% growth inhibition. A value of 0 means no net growth occurred over the course of the experiment. A value of -40 indicates 40% of cells at the beginning of the experiment died by the end of the experiment. A value of -100 means all cells are dead at the end of the experiment.
NCI-60 Human Tumor Cell Lines Screen was performed using the standard one-dose NCI protocol, which is described in more detail at https://dtp.cancer.gov/discovery_development/nci-60/default.htm.
Compounds with GIPRCNT values below 10 were considered active. Activity score was based on GIPRCNT using the following formula: […]
Score is 0 for GIPRCNT values of 100 or above, 50 for GIPRCNT values of 0, and 100 for GIPRCNT values of -100.
Consider `COc1cccc(-c2cnco2)c1OCc1c(C)c(COc2c(OC)cccc2-c2cnco2)c(C)c(COc2c(OC)cccc2-c2cnco2)c1C`, for which the growth is 64.2% (inactive).
As to `CCNCCNc1cc(-c2ccc(Cl)cc2)c(C#N)c2nc3ccccc3n12`, the growth is -35.6% (active).
With `Cl.[Pt].[c-]1ccccc1-c1ccccn1.c1ccc(P(c2ccccc2)C([PH+](c2ccccc2)c2ccccc2)[PH+](c2ccccc2)c2ccccc2)cc1`, the growth is 20.4% (inactive).
Regarding `O=[N+]([O-])c1ccc(-c2cc3c(Nc4ccc(Cl)c(C(F)(F)F)c4)ncnc3s2)cc1`, the growth was 17% (inactive).
The result for `Cc1ccc(S(=O)(=O)N(CC[C@@H]2C[C@H]2c2cc3ccccc3o2)C(=O)NC2CCCCC2)cc1` reads 100% (inactive).
The result for `Cc1ccc(/C(=N\N=C(N)N)c2ccccc2)cc1` reads 10.8% (inactive); that for `Cc1nc(Nc2cccc(NC(=O)Nc3ccc(Cl)cc3)c2)c2ccccc2n1`, 22.1% (inactive); that for `CCCCCCNC(=O)c1cc(NCc2cc(O)ccc2O)ccc1O`, 7.38% (active).
As for `COc1cc2oc3cc(C)oc(=O)c3c2cc1OC`, the figure is 106% (inactive); as for `COc1ccc(N=c2nc3sc4cc(Cl)ccc4n3c(N)c2C#N)cc1`, 91.2% (inactive); as for `N=C(N)c1ccc(-c2ccc(-c3ccc(Cl)cc3Cl)o2)nc1`, 1.87% (active).
Take `CCn1c(Sc2nnc(NC(=O)CCN3CCCC3)s2)nc2c1c(=O)n(C)c(=O)n2C`: the growth is 111% (inactive).
The result for `Cc1ccc(/C=C(\C#N)n2nnc3cc(Cl)c(Cl)cc32)cc1` reads 17.3% (inactive).
Take `Cn1ccc(Cc2cnc(N)s2)n1`: the growth is 88.7% (inactive).
As for `O=C(CCCCCCCn1cc(-c2cccnc2)nn1)Nc1ccccc1-c1ccccc1`, the figure is 49.2% (inactive).
The result for `O=C(NC(=S)Nc1ccc(-c2nc3ccccc3[nH]2)cc1)c1ccc2ccccc2c1` reads 5.49% (active).
With `NC(N)=N/N=C(/c1ccccc1)c1ccc(N)cc1`, the growth was 88.8% (inactive).
As for `CN1C[C@@H](c2ccc(Cl)cc2)[C@]2(NC(=S)N(c3ccccc3)C2=O)[C@@]12C(=O)NC1C=CC(Br)=C[C@H]12` (stereo not given in full), the figure is 48.2% (inactive); as for `C[C@@H]1C(=O)N(C[C@@H](Cc2ccccc2)NC(=O)OCc2ccccc2)[C@]1(Cc1ccccc1)C(=O)OCc1ccccc1`, 16.6% (inactive).
The result for `C=C1C(=O)O[C@H]2[C@H]1CC/C(COC(=O)/C=C\C(=O)NCc1ccc(Cn3c(=O)sn(-c4ccc(OC)cc4)c3=O)cc1)=C\CC[C@@]1(C)O[C@@H]21` reads -27.3% (active).
The result for `CCOC(=O)c1cnn2c(-c3ccc(Cl)cc3)nc(NCc3ccccc3)nc12` reads 44.5% (inactive); that for `O=C1CSC(c2ccc(O)cc2)N1c1nnc(Cn2cnnc2)o1` (stereo not given), 3.17% (active).
As to `CCCc1cc(=O)oc2c3c(c4c(c12)OC(C)(C)C=C4)O[C@@H](C)[C@H](C)C3=O`, the growth was 65.4% (inactive).
As for `O=C(/C=C/C12c3ccccc3C(c3ccccc31)C1C(=O)N(c3ccc(Cl)cc3)C(=O)C12)c1ccccn1` (stereo not given), the figure is 13.6% (inactive).
As to `c1ccc(-c2oc3ccccc3c2-c2ccccc2)cc1`, the growth was 57.3% (inactive).
On to `CCN(CC)S(=O)(=O)c1ccc(O)c(NC(=O)c2[nH]c(C)c(C(C)=O)c2CCc2ccc(Cl)cc2)c1`, for which the growth is 32.5% (inactive).
As for `C[C@@H]1C(=O)N(C[C@H](Cc2ccccc2)NC(=O)OCc2ccccc2)[C@]1(Cc1ccccc1)C(=O)OC(C)(C)C`, the figure is 64.4% (inactive); as for `CC1(C)N=C(N)N=C(N)N1c1cccc(CN)c1`, 105% (inactive).
Regarding `O=C(Oc1ccc[nH]c1=O)c1cc([N+](=O)[O-])cc([N+](=O)[O-])c1`, the growth is 136% (inactive).
As for `NC(N)=N/N=C/c1ccc(Br)cc1`, the figure is 18.4% (inactive).
The result for `CCCCN(CCCC)CCCn1c(=O)c2sc3ncccc3c2n2nnc(-c3ccccc3)c12` reads 99.2% (inactive); that for `CCNCCNc1cc(-c2cccc(C(F)(F)F)c2)c(C#N)c2nc3ccccc3n12`, -37.5% (active).
The result for `COc1cc2ccccc2cc1C(=O)NC(=S)Nc1ccc(-c2nc3ccccc3[nH]2)cc1` reads 28.3% (inactive); that for `O=C1/C(=C/c2ccccc2[N+](=O)[O-])COc2ccc(O)c(O)c21`, 3.56% (active).
As to `COc1cc(/C=C/C(=O)c2cccc(-n3cc(-c4ccc(Cl)cc4)[nH]c3=O)c2)cc(OC)c1OC`, the growth is -15.8% (active).
In the case of `Cn1cc(-c2ccc3nc(-c4ccc(CC(=O)Nc5cc(C(C)(C)C)no5)cc4)cnc3c2)cn1`, the growth was 15.2% [30 µM] (inactive).
Regarding `Cc1cccc(-c2cc(O)c(C(=O)N3CCOCC3)s2)c1`, the growth is 25.5% (inactive).
The result for `COc1cc(-c2ncn(/C=C\c3nnco3)n2)cc(C(F)(F)F)c1` reads 6.43% (active); that for `COc1ccc(CN2C(=O)/C(=C\c3cc(OC)c(OC)c(OC)c3)c3ccccc32)cc1`, -21.6% (active); that for `COc1cc2c(cc1OC)-c1ccc3cc4c(cc3c1N(CCCN(C)C)C2)OCO4`, 15.3% (inactive).
